Bioassay records: PubChem, National Center for Advancing Translational Sciences (NCATS)
POLH inh: DNA polymerase eta (human) inhibition; Q9Y253; recombinant Pol eta, fluorescent DNA replication assay; Potency, µM (top dose mostly 114 µM), inactives show at the top dose activity change, negative = inhibition, actives largely listed as inhibitors; 390,000 compounds, 1.2% hits; also: % is scaled to controls: 0 for no effect and ±100 for the full control effect
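Pol eta (10 nM) was preincubated with compounds for 15 min at room temperature, after which fluorescent replication substrate (50 nM final) was added to start the reaction. Fluorescence was read kinetically at 0 and 10 min.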
Pol kappa inh: DNA polymerase kappa (human) inhibition | purified Pol kappa, fluorescent DNA synthesis assay, 10 min | Potency, µM (titrated, usually from 107 µM), without a hit: at the highest dose activity, negative = inhibition, usual class: inhibitors | 400,000 compounds, 0.53% hits | AID 588579; also: % is scaled to controls: 0 for no effect and ±100 for the full control effect
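First, compounds were pin-transferred onto 10 nM Pol kappa. After 15 min at room temperature, substrate was added to 50 nM final. Fluorescence was then measured kinetically at 0 and 10 min.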
WRN inhibitor: WRN helicase (human) inhibition | WRN helicase unwinding, fluorescent forked duplex, kinetic | 360,000 compounds, 0.46% hits | Potency, µM (highest dose often 114 µM), without a hit: top-dose activity change, negative = inhibition, most hits filed as inhibitors | Q14191; also: % is scaled to controls: 0 for no effect and ±100 for the full control effect; nearly all actives have a fitted effect of over 55% in size
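Primary qHTS, 1536-well format. 20 nM WRN + compound, 15 min RT; start with 100 nM forked fluorophore/quencher duplex, 2 mM ATP (final); kinetic read ex 525/em 598 nm.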
POLI inh: blocks human DNA polymerase iota activity. Q9UNA4. Pol iota fluorescent replication assay, 10 min. Potency, µM (doses to about 115 µM), for inactives: at the top dose activity, negative = inhibition, most hits filed as inhibitors. 390,000 compounds, 1% hits. AID 588590
Target sequence (Q9UNA4 whole entry, looked up): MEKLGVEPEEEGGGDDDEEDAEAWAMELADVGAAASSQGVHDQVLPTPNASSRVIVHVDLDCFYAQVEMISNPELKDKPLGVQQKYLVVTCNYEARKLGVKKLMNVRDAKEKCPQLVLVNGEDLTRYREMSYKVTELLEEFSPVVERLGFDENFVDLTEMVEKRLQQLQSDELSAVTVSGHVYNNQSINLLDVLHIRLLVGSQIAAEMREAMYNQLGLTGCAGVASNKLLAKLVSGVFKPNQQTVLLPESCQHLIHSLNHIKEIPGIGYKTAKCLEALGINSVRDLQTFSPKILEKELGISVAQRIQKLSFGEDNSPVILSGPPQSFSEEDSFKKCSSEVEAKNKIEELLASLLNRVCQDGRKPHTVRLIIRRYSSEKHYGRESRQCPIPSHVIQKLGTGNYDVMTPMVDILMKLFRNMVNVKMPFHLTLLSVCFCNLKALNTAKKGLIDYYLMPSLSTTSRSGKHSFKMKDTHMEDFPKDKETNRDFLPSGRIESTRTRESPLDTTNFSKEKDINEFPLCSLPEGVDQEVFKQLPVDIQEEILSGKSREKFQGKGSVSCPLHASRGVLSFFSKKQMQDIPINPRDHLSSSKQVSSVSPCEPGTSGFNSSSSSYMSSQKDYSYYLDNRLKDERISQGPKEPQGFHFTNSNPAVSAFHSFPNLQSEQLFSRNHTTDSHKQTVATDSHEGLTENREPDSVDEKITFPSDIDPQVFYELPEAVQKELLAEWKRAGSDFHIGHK
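Fluorescent replication assay read twice, at 0 min and 10 min after adding 50 nM (final) substrate. Enzyme (10 nM) and compounds were first incubated 15 min at room temperature; enzyme-free buffer wells were negative controls.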
POLB inh: blocks human DNA polymerase beta activity. Pol beta primer extension/strand displacement, fluorescence kinetic. 340,000 compounds, 1.3% hits. P06746. Potency, µM (series often up to 114 µM), inactives show at the top dose activity change, negative = inhibition, usual class: inhibitors; also: % is scaled to controls: 0 for no effect and ±100 for the full control effect
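Human Pol beta at 10 nM; strand-displacement substrate 50 nM final. Compound exposure 15 min at room temperature before start, reaction 10 min at room temperature.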
FEN1 inhibitor: human FEN1 inhibition | Potency, µM (series often up to 114 µM), for the others: at the highest dose activity change, negative = inhibition, usual class: inhibitors | AID 588795 | Recombinant FEN1 flap cleavage, fluorescence, 15 min | 390,000 compounds, 0.35% hits | P39748; also: % is scaled to controls: 0 for no effect and ±100 for the full control effect; nearly all actives have a fitted effect of over 65% in size
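Steps: FEN1 (10 nM) dispensed; compound added by pin tool; 15 min at room temperature; substrate added to 50 nM final; reads at 0 min and 15 min; data normalized and fitted (four-parameter Hill).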
An asterisk follows results filed as active; ? = inconclusive; . = not tested or not shown; ! = a repeat was not active; [ ] = remark or other dose. Only some compounds are listed: those with a hit (about 2.4% of all), similar ones and a draw of the others. Calls follow the shape of the dose curve; as a rule, active = well fitted curve in the direction sought with a large enough effect; inconclusive = small, poorly fitted or top-dose-only effect, or another doubt; inactive = no such curve, though single readings can be large; an effect the other way counts as inactive or inconclusive. Potency is read from the fitted curve at half-maximal effect.

SMILES	POLH inh	Pol kappa inh	WRN inhibitor	POLI inh	POLB inh	FEN1 inhibitor
COc1ccc2oc(-c3ccc(C)c(NC(=O)c4ccc5c(c4)OCCO5)c3)nc2c1	-14.6%	-6.9%	.	-4.6%	3.8%	-10.4%
COc1ccc(NC(=O)Cn2c(=O)nc(-c3ccccc3)c3ccccc32)cc1OC	-11.5%	-7.5%[60.1 µM]	.	-2.0%	20.8%	-4.9%
COc1ccc(C2CC(c3ccccc3)Oc3cc(C)c(Cl)c(C)c32)cc1 (stereo not given)	.	1.5%	.	13.2%	.	-18.1%
O=C(Nc1ccccc1)c1nc[nH]c1C(=O)NCCCNC(=O)c1[nH]cnc1C(=O)Nc1ccccc1	-12.9%	0.0%	-0.4%	-7.8%	.	-16.2%
C#CCOCCOCCOCCNc1nc(N2CCN(C(=O)CCCCCCCCCCNC(=O)Cn3cc(CCCCCN)nn3)CC2)nc(N2CCN(C(=O)CCCCCCCCCCNC(=O)[C@H](CO)n3cc(CCCCCN)nn3)CC2)n1	-16.7%	2.9%	79.4µM*	?	.	?
NNC(=O)c1ccc2[nH]c3c(c2c1)CCCC3	-16.8%	11.5%	-0.2%	-9.8%	4.0%	-6.4%
Cc1ccc(C(=O)Nc2ccc(S(=O)(=O)O)c3cc(S(=O)(=O)O)cc(S(=O)(=O)O)c23)cc1NC(=O)c1cccc(NC(=O)Nc2cccc(C(=O)Nc3cc(C(=O)Nc4ccc(S(=O)(=O)O)c5cc(S(=O)(=O)O)cc(S(=O)(=O)O)c45)ccc3C)c2)c1	0.224µM*	0.0316µM*!	.	1.41µM*	0.891µM*	1.26µM*
CN(C)c1ccc(/C=C/c2ccnc3ccc(F)cc23)cc1	.	0.4%	.	-3.2%	.	12.4%
O=C(N/N=C/c1ccc(-c2cccc([N+](=O)[O-])c2)o1)c1ccc([N+](=O)[O-])cc1	11.9%	-14.8%	1.6%	83.7%	2.1%	-5.4%
Cc1ccc2c(c1)c1c(c(=O)n(-c3ccccc3C)c(=O)n1Cc1cccc(F)c1)n2C	-17.8%	-14.6%	.	-5.4%	-5.8%	12.9%
COc1ccc(NC(=O)CSc2nc(-c3ccco3)cc(C(F)(F)F)n2)cc1Cl	2.4%	-17.2%	.	4.7%	28.6%	-18.2%
N#Cc1ccc(CC(=O)c2ccccc2)[nH]c1=O	-14.0%	-21.7%	56.2µM*	82.8%	.	2.9%
OC1OC[C@H](O)[C@@H](O)[C@H]1O (stereo not given in full)	.	13.8%[60.1 µM]	.	.	.	.
S=C(Nc1ccc(N2CCOCC2)cc1)Nc1ccc2nc(-c3ccco3)c(-c3ccco3)nc2c1	?	?	-34.9%[11.6 µM]	2µM*	2.0%	-20.6%
O=C(NN=C1CCCC1)c1cc(Br)ccc1O	-8.2%	5.4%	3.8%	17.5%	16.1%	-2.9%
CC1CCN(c2oc(-c3ccc(OCc4ccccc4Cl)cc3)nc2C#N)CC1	.	-7.0%	.	16.8%	.	-10.6%
Cc1ccc(-c2[nH]c3cc(C(=O)NCCCn4ccnc4)ccc3c(=O)c2O)cc1	-9.3%	-3.7%	-22.3%	79.4µM*	-0.1%	?
C#CCOCCOCCOCCNc1nc(N2CCN(C(=O)CCCCCCCCCCNC(=O)[C@H]([C@@H](C)CC)n3cc(CCCCCN)nn3)CC2)nc(N2CCN(C(=O)CCCCCCCCCCNC(=O)[C@@H]([C@H](C)O)n3cc(C)nn3)CC2)n1	?	?	56.2µM*	?	.	56.2µM*
Cc1ccc(S(=O)(=O)NNC(=O)c2ccc(C(=O)N(c3ccccc3)c3ccccc3)cc2)cc1	.	-9.2%	.	-4.0%	.	-6.2%
CCNc1ccccc1CP(=O)(c1ccccc1)c1ccccc1O (stereo not given)	1.6%	-38.5%	?	14.1µM*	50.1µM*	-7.3%
CN(C)c1ccc(-c2nc3ccccn3c2Nc2ccc3c(c2)OCCO3)cc1	.	0.3%	.	10.4%	15.3%	-14.6%
O=C(CCC1N=C2c3ccccc3N=C(SCc3ccccc3F)N2C1=O)NC1CCCCC1 (stereo not given)	-28.7%	-8.0%[60.1 µM]	.	12.8%	30.8%	-8.5%
CCCCCC(=O)NNC(=O)c1ccc(-c2ccccc2)cc1	-3.8%	-28.8%	-7.6%	?	39.8µM*	1.2%
CCOc1cccc(=O)c2c(C)n(C)c(C)c12	?	?	-23.7%	22.4µM*	?	?
Cc1ccc(SCC(=O)Nc2ccc(-c3nnc(-c4ccco4)o3)cc2)cc1	?	?	-28.5%	-10.1%	50.1µM*	-12.5%
SMILES	POLH inh	Pol kappa inh	WRN inhibitor	POLI inh	POLB inh	FEN1 inhibitor
COc1ccc(Br)cc1CNc1ccc(O)cc1	6.5%	-11.3%	-12.4%[57.1 µM]	2.82µM*	3.4%	-11.9%
O=C(OC(C(=O)N1CCOCC1)c1ccccc1)c1c2c(nc3ccccc13)CCCC2 (stereo not given)	.	-4.0%	.	8.0%	.	-0.8%
O=C(O)CN1C(=O)N/C(=C\c2cccn2-c2ccc(P(=O)(O)O)cc2)C1=O	2.3%	-10.0%	.	?	.	0.4%
Cc1cc(C)cc(Nc2nc3ccccc3nc2-n2nc(C)cc2C)c1	-11.7%	-2.7%	.	-1.4%	45.4%	-20.5%
COc1ccc(CCn2c(C3CCCCC3)nc3c(c(=O)c4ccccc4n3C)c2=O)cc1	-5.0%	2.9%	-6.7%	14.7%	?	-8.4%
O=C(CN1C(=O)COc2ccc(S(=O)(=O)N3CCOCC3)cc21)N1CCN(c2ccc(F)cc2)CC1	-19.6%	0.4%	.	18.9%	19.7%	-1.0%
COc1cccc(C(=O)/C=C/Nc2ccc(S(=O)(=O)Nc3cnc4ccccc4n3)cc2)c1	15.8µM*	-14.4%	?	?	2.7%	0.9%
COc1c(O)cc(O)cc1O	.	25.1µM*	.	.	.	.
O=C(Cc1nnc(NC(=O)c2ccccc2)s1)N/N=C/c1ccc(O)cc1	-21.8%	-8.1%	-5.9%	?	25.1µM*	-9.7%
O=c1c(=O)n(-c2ccccc2)ccn1Cc1c(F)cccc1Cl	0.6%	-8.7%	.	37.8%	?	-5.3%
COc1ccc(-n2nnnc2SCC(=O)NC2CC2)cc1	89.1µM*	4.1%	-1.8%	4.4%	.	34.5%
Cc1csc2nc(COC(=O)CNC(=O)c3ccc(F)cc3)cc(=O)n12	-8.8%	0.0%	.	18.6%	7.5%	-1.2%
CC1=C(C#N)C(=O)NC(=O)/C1=C/c1ccc(-c2ccc(S(N)(=O)=O)cc2)o1	14.1µM*	?	?	?	?	-18.9%
O=C(CCCCCCCC(=O)c1ccccc1)c1ccccc1	-13.6%	-5.3%	2.3%	?	26.8%	-16.7%
CN(C)c1ccc(NC(=O)CCSc2nc(-c3ccco3)cc(C(F)(F)F)n2)cc1	-23.4%	-9.2%	.	9.0%	-5.2%	3.1%
